Measurements from PubChem BioAssay (EPA / NIEHS).
Inconclusive results are not listed. Active and inactive are the calls of the source. How the source made its calls, unless noted: active means hit-call score of the fitted dose curve at least 0.9, where 1 is the maximum; inactive means score below 0.9.

Assays:
[1] = target: Glucocorticoid receptor (Homo sapiens) (UniProt P04150); experiment: ATG_GR_TRANS: Attagene TRANS-FACTORIAL HepG2 Assay for human Glucocorticoid Receptor (GR) (AID 2282978; active means hit-call score of the fitted dose curve at least 0.9, where 1 is the maximum;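 further: activators score as hits since higher reporter transcript over DMSO is fitted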); details: HepG2 Attagene TRANS GR reporter, mRNA transcription
In short: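 Readout is reporter transcript from a chimeric GR-Gal4 acting on GAL4-UAS in transfected human HepG2 liver cells after 24 h exposure, quantified by RT-PCR and capillary electrophoresis. Activation fitted upward against DMSO.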

[2] = target: Bile acid receptor (Homo sapiens) (UniProt Q96RI1); experiment: ATG_FXR_TRANS: Attagene TRANS-FACTORIAL HepG2 Assay for Farnesoid X Receptor (FXR) (AID 2282979; active means hit-call score of the fitted dose curve at least 0.9, where 1 is the maximum;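 further: hits raise reporter mRNA above DMSO so AC50 marks FXR activation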); details: HepG2 Attagene TRANS FXR-GAL4 reporter transcription
In short: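 After 24 h chemical treatment of transfected HepG2 cells, GAL4-UAS reporter transcripts driven by an exogenous FXR-GAL4 fusion were measured by RT-PCR and capillary electrophoresis. Increases over DMSO were fitted.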

[3] = target: Oxysterols receptor LXR-alpha (Homo sapiens) (UniProt Q13133); experiment: ATG_LXRa_TRANS: Attagene TRANS-FACTORIAL HepG2 Assay for human Liver X Receptor alpha (LXRa) (AID 2282980; active means hit-call score of the fitted dose curve at least 0.9, where 1 is the maximum); details: HepG2 Attagene TRANS reporter, LXRa transactivation
In short: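 In this multiplexed TRANS system, compounds act on HepG2 cells carrying GAL4-UAS reporter units and a receptor-GAL4 fusion for 24 h. Induced reporter RNA is amplified, fluorescently labelled and sized by capillary electrophoresis, with DMSO as baseline.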

[4] = ATG_M_06_TRANS: Attagene TRANS-FACTORIAL HepG2 Assay for M06 Transcription Factor (Internal Marker) (AID 2282983; active means hit-call score of the fitted dose curve at least 0.9, where 1 is the maximum); details: HepG2 Attagene TRANS M06 internal marker reporter
In short: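 Multi-reporter-transfected HepG2, 24 h treatment; reporter transcripts quantified via RT-PCR, primer-extension labelling and CE. DMSO-normalized gain-of-signal fit.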

[5] = ATG_M_32_TRANS: Attagene TRANS-FACTORIAL HepG2 Assay for M32 Transcription Factor (Internal Marker) (AID 2282984; active means hit-call score of the fitted dose curve at least 0.9, where 1 is the maximum;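 further: transcript level of a background control reporter unit measured by RT-PCR and capillary electrophoresis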); details: HepG2 Attagene TRANS M32 internal marker reporter
In short: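 Internal-marker readout from a multiplexed transcription reporter panel. HepG2 cells were transfected with GAL4-UAS reporter units, treated 24 hours, and reporter transcript levels determined by fluorescence after RT-PCR and capillary separation.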

[6] = target: Transcriptional activator Myb (Homo sapiens) (UniProt P10242); experiment: ATG_Myb_CIS: Attagene CIS-FACTORIAL HepG2 Assay for human Myeloblastosis (Myb) Proto-Oncogene Transcription Factor (AID 2282986); details: HepG2 Attagene CIS-FACTORIAL Myb reporter transcription; actives raise or lower the signal
In short: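 Reporter mRNA is quantified by RT-PCR and capillary electrophoresis 24 h after dosing HepG2 cells transfected with cis-regulated reporter units, which track endogenous transcription factor activity. Gain and loss of signal are fitted versus DMSO baseline.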

[7] = target: Nuclear respiratory factor 1 (Homo sapiens) (UniProt Q16656); experiment: ATG_NRF1_CIS: Attagene CIS-FACTORIAL HepG2 Assay for human Nuclear Respiratory Factor 1 (NRF1) Orphan Gene (AID 2282987); details: HepG2 NRF1 cis-element reporter, Attagene multiplex; actives raise or lower the signal
In short: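 Endogenous NRF1-driven reporter transcription in transfected HepG2 cells after 24 h treatment. Readout: RT-PCR products, 6-FAM labelled and resolved by capillary electrophoresis; changes fitted both directions relative to DMSO.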

[8] = ATG_NFI_CIS: Attagene CIS-FACTORIAL HepG2 Assay for human Nuclear Factor I (NFI) (AID 2282989); details: HepG2 cis-regulatory reporter, NFI response element transcription; actives raise or lower the signal
In short: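 Reporter transcription driven by endogenous transcription factors in HepG2 cells; 24 h treatment. Quantitation by labelled RT-PCR fragments on capillary electrophoresis, gain- or loss-of-signal relative to DMSO.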

[9] = target: Myc proto-oncogene protein (Homo sapiens) (UniProt P01106); experiment: ATG_Myc_CIS: Attagene CIS-FACTORIAL HepG2 Assay for human Myelocytomatosis (Myc) Proto-Oncogene Transcription Factor (AID 2282990); details: HepG2, Attagene cis-reporter transcription factor activity; actives raise or lower the signal
In short: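 Transiently transfected HepG2 cells bearing cis-promoter reporter units for endogenous transcription factors; 24 h exposure. Reporter mRNA measured by RT-PCR, 6-FAM primer extension, HpaI cut and capillary electrophoresis; bidirectional fit relative to DMSO.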

[10] = ATG_NRF2_ARE_CIS: Attagene CIS-FACTORIAL HepG2 Assay for human Nuclear Factor Erythroid 2 Related Factor 2 (NFR2) response to Antioxidant Response Elements (ARE) (AID 2282992); details: HepG2 Attagene ARE/NRF2 reporter, transcription factor activity; actives raise or lower the signal;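 on AC50: reporter mRNA level measured by RT-PCR and capillary electrophoresis fluorescence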
In short: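 Readout: reporter mRNA quantified by RT-PCR plus FAM-labelled primer extension, HpaI digestion and capillary electrophoresis, 24 h after dosing transfected HepG2 cells. Gain or loss of signal is fitted bidirectionally against DMSO baseline.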

[11] = ATG_Oct_MLP_CIS: Attagene CIS-FACTORIAL HepG2 Assay for human Octamer-Binding Transcription Factor (Oct) (AID 2282993); details: HepG2 Attagene cis-factorial Oct reporter, mRNA; actives raise or lower the signal
In short: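 Transfected HepG2 cells, 24 h treatment. Reporter mRNA quantified by RT-PCR–capillary electrophoresis; bidirectional fitting against DMSO.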

[12] = BSK_3C_TissueFactor: BioMAP Diversity Plus: 3C Assay for Tissue Factor Biomarker Activity (AID 2282997); details: BioMAP 3C HUVEC, tissue factor biomarker readout; actives raise or lower the signal
In short: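 In this endothelial system, HUVEC are treated for 24 h and Tissue Factor is assessed by ELISA, normalised to DMSO.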

[13] = BSK_3C_uPAR: BioMAP Diversity Plus: 3C Assay for Urokinase-type plasminogen activator receptor (uPAR) Biomarker Activity (AID 2282998); details: BioMAP 3C HUVEC, uPAR biomarker ELISA; actives raise or lower the signal
In short: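 Readout: ELISA for surface uPAR. System: human umbilical vein endothelial primary cells, 24 h after chemical exposure. Analysis: bidirectional fit, DMSO baseline.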

[14] = target: Estrogen-related receptor gamma (Homo sapiens) (UniProt P62508); experiment: ATG_ERRg_TRANS: Attagene TRANS-FACTORIAL HepG2 Assay for human Estrogen-Related Receptor gamma (ERRg) (AID 2282977; active means hit-call score of the fitted dose curve at least 0.9, where 1 is the maximum;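 further: hits increase reporter signal over DMSO so potencies reflect activators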); details: HepG2 Attagene TRANS reporter, ERRg transactivation
In short: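 Exogenous NR-Gal4 chimera activity measured as reporter transcript induction after 24 h in transiently transfected HepG2 cells. RNA reverse-transcribed, PCR-amplified, 6-FAM-labelled and resolved by capillary electrophoresis; increase over DMSO baseline.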

[15] = target: Nuclear receptor subfamily 4 group A member 2 (Homo sapiens) (UniProt P43354); experiment: ATG_NURR1_TRANS: Attagene TRANS-FACTORIAL HepG2 Assay for human Nuclear Receptor Related Protein 1 (NURR1) (AID 2282985; active means hit-call score of the fitted dose curve at least 0.9, where 1 is the maximum); details: HepG2 Attagene TRANS reporter, mRNA readout
In short: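 Endpoint: reporter mRNA increase relative to DMSO. HepG2 cells transfected with reporter units, treated 24 h; RNA processed by RT-PCR, labelling, HpaI digestion and capillary electrophoresis.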

[16] = ATG_NF_kB_CIS: Attagene CIS-FACTORIAL HepG2 Assay for human Nuclear Factor Kappa B (NF-kB) (AID 2282991); details: HepG2 Attagene cis-factorial NF-kB reporter mRNA; actives raise or lower the signal
In short: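 Readout is reporter transcript level, gain or loss versus DMSO, measured 24 h post-dose via RT-PCR, fluorescent labelling and capillary electrophoresis. Human HepG2 liver cells carried transiently transfected CIS reporter constructs reflecting endogenous factors.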

[17] = ATG_GAL4_TRANS: Attagene TRANS-FACTORIAL HepG2 Assay for GAL4 (Internal Marker) (AID 2282976; active means hit-call score of the fitted dose curve at least 0.9, where 1 is the maximum); details: HepG2 Attagene TRANS GAL4 internal marker reporter
In short: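 Liver HepG2 line bearing multiplexed GAL4-UAS reporter constructs; 24 h chemical treatment. Transcripts were quantified as fluorescent fragments on capillary electrophoresis after RT-PCR and HpaI cut, with activity fitted upward from DMSO.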

[18] = target: Oxysterols receptor LXR-beta (Homo sapiens) (UniProt P55055); experiment: ATG_LXRb_TRANS: Attagene TRANS-FACTORIAL HepG2 Assay for human Liver X Receptor beta (LXRb) (AID 2282981; active means hit-call score of the fitted dose curve at least 0.9, where 1 is the maximum); details: HepG2 Attagene TRANS GAL4-LXRb reporter, mRNA
In short: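 Multiplexed reporter assay, HepG2, 24 h dosing. Fluorescence of labelled RT-PCR products after capillary electrophoresis gives transcript level; positive fitting direction relative to DMSO.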

Measured: AC50

Chain of Nuclear respiratory factor 1 (Homo sapiens) (Q16656 whole entry, looked up): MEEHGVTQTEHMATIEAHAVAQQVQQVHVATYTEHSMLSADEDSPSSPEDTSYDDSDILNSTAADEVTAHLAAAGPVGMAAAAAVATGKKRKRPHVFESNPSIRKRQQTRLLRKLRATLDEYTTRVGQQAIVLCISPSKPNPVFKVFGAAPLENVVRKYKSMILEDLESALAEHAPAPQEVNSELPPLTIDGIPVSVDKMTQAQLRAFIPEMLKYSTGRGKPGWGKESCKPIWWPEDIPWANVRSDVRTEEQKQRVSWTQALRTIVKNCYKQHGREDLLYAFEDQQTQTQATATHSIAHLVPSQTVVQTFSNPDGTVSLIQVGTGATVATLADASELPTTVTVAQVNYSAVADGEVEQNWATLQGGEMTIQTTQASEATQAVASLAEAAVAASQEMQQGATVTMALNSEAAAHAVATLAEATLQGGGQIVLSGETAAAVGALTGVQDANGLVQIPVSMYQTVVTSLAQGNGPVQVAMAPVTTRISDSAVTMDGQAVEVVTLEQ
Chain of Transcriptional activator Myb (Homo sapiens) (P10242 whole entry, looked up): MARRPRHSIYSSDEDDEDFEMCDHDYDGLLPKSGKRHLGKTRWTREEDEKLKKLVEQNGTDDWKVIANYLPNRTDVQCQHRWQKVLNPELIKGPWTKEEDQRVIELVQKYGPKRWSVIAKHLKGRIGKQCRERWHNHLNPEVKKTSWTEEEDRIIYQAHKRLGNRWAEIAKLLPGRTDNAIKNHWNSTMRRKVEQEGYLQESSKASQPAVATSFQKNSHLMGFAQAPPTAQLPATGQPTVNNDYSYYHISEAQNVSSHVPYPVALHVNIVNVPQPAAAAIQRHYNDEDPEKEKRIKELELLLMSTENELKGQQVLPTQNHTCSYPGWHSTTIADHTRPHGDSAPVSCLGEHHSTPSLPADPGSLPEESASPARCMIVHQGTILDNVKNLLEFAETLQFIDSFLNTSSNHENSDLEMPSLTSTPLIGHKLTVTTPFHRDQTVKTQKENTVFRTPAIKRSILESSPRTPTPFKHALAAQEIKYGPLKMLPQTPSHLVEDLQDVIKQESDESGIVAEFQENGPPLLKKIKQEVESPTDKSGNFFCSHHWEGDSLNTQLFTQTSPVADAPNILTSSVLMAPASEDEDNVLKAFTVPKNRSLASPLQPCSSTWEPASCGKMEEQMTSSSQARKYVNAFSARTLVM
Chain of Myc proto-oncogene protein (Homo sapiens) (P01106 whole entry, looked up): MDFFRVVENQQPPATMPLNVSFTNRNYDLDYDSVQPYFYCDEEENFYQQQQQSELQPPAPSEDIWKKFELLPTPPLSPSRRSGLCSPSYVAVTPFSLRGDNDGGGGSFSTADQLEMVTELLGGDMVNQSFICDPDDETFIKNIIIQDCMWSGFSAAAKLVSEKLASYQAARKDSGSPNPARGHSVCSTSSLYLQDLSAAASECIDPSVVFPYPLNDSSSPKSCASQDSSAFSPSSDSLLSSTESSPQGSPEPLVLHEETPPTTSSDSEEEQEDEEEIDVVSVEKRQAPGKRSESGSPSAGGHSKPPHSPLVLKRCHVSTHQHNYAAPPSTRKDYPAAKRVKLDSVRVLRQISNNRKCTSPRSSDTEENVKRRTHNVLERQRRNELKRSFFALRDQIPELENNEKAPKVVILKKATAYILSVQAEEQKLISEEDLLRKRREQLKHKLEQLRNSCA
Chain of Oxysterols receptor LXR-alpha (Homo sapiens) (Q13133 whole entry, looked up, the tested form may be a part): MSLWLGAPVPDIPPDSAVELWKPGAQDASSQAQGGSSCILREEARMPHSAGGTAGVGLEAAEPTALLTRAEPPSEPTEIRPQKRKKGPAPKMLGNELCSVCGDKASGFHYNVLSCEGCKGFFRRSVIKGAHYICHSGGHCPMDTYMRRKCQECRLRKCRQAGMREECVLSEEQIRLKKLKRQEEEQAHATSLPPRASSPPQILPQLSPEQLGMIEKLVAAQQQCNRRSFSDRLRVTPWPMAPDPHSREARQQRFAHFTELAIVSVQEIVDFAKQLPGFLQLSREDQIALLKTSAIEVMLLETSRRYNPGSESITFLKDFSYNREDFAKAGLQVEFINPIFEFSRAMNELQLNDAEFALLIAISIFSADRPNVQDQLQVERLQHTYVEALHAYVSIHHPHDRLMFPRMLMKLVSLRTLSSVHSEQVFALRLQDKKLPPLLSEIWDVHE
Chain of Glucocorticoid receptor (Homo sapiens) (P04150 whole entry, looked up, the tested form may be a part): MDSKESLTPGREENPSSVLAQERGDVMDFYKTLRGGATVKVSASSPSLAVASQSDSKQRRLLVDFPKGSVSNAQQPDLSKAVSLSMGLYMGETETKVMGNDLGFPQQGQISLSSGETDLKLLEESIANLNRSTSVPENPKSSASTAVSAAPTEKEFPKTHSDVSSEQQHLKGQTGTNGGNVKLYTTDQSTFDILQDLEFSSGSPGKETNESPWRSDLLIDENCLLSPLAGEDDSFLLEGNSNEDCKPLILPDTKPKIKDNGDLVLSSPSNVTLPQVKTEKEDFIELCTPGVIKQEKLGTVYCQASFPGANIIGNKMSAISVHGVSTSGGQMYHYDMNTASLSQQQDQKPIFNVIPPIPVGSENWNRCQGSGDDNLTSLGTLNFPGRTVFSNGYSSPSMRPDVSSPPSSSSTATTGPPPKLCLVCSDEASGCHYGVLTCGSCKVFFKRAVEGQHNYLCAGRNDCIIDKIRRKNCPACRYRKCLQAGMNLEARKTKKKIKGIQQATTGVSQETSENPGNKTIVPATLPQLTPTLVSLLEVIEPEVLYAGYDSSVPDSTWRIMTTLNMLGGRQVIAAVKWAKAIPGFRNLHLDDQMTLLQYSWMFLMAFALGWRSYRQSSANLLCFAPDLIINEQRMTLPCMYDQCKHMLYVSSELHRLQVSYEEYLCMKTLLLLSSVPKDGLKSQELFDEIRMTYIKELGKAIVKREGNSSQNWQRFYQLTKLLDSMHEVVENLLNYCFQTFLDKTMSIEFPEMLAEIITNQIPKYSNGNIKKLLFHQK
Chain of Oxysterols receptor LXR-beta (Homo sapiens) (P55055 whole entry, looked up, the tested form may be a part): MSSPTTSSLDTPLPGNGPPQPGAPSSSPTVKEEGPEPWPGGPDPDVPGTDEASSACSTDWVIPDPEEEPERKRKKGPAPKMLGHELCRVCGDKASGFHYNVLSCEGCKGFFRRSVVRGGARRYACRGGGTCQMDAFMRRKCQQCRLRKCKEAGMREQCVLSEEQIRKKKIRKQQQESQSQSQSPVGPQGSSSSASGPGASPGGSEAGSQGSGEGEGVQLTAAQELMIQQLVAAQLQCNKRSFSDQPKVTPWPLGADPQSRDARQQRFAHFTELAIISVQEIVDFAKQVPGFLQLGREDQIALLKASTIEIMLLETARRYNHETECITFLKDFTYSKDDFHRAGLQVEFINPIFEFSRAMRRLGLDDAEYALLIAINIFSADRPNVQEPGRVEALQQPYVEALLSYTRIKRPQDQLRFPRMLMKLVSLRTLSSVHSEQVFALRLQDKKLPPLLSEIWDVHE
Chain of Nuclear receptor subfamily 4 group A member 2 (Homo sapiens) (P43354 whole entry, looked up): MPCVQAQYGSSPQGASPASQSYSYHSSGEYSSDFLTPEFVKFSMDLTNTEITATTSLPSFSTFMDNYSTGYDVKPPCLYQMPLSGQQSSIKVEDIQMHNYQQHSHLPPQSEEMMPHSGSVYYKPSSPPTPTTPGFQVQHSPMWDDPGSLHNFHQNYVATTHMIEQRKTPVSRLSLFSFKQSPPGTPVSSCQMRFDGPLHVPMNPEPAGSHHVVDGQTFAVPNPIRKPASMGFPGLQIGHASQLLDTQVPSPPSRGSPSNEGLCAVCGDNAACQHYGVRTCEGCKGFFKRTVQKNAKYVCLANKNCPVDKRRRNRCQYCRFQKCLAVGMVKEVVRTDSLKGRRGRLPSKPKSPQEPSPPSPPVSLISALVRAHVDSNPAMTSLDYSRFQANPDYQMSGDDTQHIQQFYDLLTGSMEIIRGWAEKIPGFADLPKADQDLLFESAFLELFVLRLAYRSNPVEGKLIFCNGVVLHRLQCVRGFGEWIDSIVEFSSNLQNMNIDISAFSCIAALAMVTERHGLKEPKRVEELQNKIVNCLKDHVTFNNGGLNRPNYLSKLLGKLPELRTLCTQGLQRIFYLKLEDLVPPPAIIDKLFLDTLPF
Chain of Estrogen-related receptor gamma (Homo sapiens) (P62508 whole entry, looked up, the tested form may be a part): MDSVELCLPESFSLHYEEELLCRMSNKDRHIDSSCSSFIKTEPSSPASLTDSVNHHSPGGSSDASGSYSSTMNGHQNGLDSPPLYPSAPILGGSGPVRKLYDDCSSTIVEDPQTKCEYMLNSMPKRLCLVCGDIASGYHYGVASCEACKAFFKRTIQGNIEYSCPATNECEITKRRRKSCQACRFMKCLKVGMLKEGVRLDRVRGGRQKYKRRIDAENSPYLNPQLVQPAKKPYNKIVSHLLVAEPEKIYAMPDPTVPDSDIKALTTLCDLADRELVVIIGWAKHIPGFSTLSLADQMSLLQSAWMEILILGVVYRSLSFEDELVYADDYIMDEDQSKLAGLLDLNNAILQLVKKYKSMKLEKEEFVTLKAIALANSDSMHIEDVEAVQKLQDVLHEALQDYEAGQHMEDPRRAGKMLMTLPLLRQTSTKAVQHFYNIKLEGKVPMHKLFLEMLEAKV
Chain of Bile acid receptor (Homo sapiens) (Q96RI1 whole entry, looked up, the tested form may be a part): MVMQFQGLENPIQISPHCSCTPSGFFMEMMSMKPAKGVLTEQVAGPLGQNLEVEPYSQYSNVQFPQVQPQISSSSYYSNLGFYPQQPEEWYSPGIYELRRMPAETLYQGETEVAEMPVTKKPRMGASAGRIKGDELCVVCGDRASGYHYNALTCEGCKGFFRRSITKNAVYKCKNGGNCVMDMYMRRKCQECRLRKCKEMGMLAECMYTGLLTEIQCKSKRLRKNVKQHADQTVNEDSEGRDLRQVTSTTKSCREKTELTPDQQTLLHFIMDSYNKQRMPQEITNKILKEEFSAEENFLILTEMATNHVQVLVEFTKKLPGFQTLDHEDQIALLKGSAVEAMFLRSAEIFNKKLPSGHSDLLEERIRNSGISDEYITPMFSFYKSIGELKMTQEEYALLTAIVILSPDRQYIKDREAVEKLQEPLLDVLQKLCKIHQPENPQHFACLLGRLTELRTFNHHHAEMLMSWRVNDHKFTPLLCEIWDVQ

c1ccc2c(c1)sc1ccccc12
inactive: [1] | [2] | [3] | [4] | [5] | [6] | [7] | [8] | [9] | [10] | [11] | [12] | [13]

CCOP(=S)(Oc1ccc([N+](=O)[O-])cc1)c1ccccc1 (centres undefined)
inactive: [14] | [4] | [15] | [6] | [7] | [8] | [9] | [16] | [11] | [12] | [13]
active: [10] 7.75 µM

O=C(O)C(Cl)Cl
inactive: [17] | [1] | [3] | [4] | [6] | [7] | [8] | [9] | [10] | [11] | [12] | [13]

CCOP(=S)(OCC)SCSc1ccc(Cl)cc1
inactive: [18]

O=[N+]([O-])c1ccccc1
inactive: [18]
